This note sets out measurements from PubChem BioAssay (EPA / NIEHS).

Inconclusive results are not listed. The source made the active and inactive calls. How the source made its calls: active means hit-call score of the fitted dose curve at least 0.9, where 1 is the maximum; inconclusive means response in the unintended direction; inactive means score below 0.9.

Sequence of Estrogen receptor (Homo sapiens) (P03372 whole entry, looked up, the tested form may be a part): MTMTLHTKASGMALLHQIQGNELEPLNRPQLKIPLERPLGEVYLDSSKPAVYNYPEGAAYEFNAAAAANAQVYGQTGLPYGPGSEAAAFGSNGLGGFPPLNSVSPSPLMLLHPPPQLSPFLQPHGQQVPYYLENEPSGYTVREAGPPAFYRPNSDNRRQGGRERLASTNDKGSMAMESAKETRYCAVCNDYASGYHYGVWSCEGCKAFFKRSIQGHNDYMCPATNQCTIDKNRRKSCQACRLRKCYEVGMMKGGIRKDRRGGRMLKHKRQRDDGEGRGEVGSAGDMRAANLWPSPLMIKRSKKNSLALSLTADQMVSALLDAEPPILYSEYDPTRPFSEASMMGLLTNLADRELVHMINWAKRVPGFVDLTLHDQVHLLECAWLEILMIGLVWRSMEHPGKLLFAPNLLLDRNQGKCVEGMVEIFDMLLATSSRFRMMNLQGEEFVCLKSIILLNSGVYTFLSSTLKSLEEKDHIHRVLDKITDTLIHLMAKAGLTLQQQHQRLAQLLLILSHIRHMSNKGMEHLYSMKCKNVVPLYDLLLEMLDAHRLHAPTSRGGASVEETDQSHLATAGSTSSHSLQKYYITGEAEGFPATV

This assay concerns the target Estrogen receptor (Homo sapiens) (UniProt P03372). Nature of the assay: OT_ER_ERaERa_0480: Odyssey Thera (OT) 8-hour HEK293T Protein-Complementation Assay for Estrogen Receptor-alpha/-alpha Homodimer (AID 2283351).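 Further: rise in fluorescence from reassembled reporter fragments on ERα LBD homodimer in nucleus or whole cell.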 The essentials:
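The readout is complementation of fragments fused to the human ER alpha ligand-binding domain (aa 310-547), stably expressed in HEK293T cells. After 8 h of exposure, the increase in nuclear/cytoplasmic fluorescence was measured by laser scanning cytometry and fitted relative to DMSO.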
With `C=CCN=C=S`, the call was inactive.
With `O=C(CCl)Nc1ccccc1` the entry was “inactive”; with `O=C1c2ccccc2C(=O)C1C(=O)C(c1ccccc1)c1ccc(Cl)cc1` (centres undefined), “inactive”; with `O=[N+]([O-])c1ccc(Cl)c([N+](=O)[O-])c1`, “inactive”.
Under `O=CCCl` stands “inactive”; under `N#CCC#N`, “inactive”.
As for `O=C(O)COc1ccc(Cl)cc1`, the compound was called inactive.
Under `CCC[CH2][Sn]([Cl])([Cl])[CH2]CCC` stands “inactive”; under `CC(=Cc1ccccc1)[N+](=O)[O-]`, “inactive”; under `CC(C)N(C(=O)CCl)c1ccccc1`, “inactive”.
Under `O=C(NC(=O)c1c(F)cccc1F)Nc1cc(Cl)c(OC(F)(F)C(F)C(F)(F)F)cc1Cl` (centres undefined) stands “inactive”; under `O=S1(=O)OC(c2cc(Br)c(O)c(Br)c2)(c2cc(Br)c(O)c(Br)c2)c2ccccc21`, “inactive”.
With `CCCSP(=S)(OCC)Oc1ccc(SC)cc1` (centres undefined) the entry was “inactive”; with `CC(C)=CC1C(C(=O)OCc2cccc(Oc3ccccc3)c2)C1(C)C` (centres undefined), “inactive”.
As for `CNC(=O)O/N=C/C(C)(C)S(C)(=O)=O`, the compound was called inactive.
With `CCOc1ccc(N)cc1` the entry was “inactive”.
Under `Cc1cc(Cl)ccc1OC(C)C(=O)O` (centres undefined) stands “inactive”; under `CCCCCCCCCCCCN(C)C`, “inactive”.
Under `CC(O)(CS(=O)(=O)c1ccc(F)cc1)C(=O)Nc1ccc(C#N)c(C(F)(F)F)c1` (centres undefined) stands “inactive”.
As to `O=C(NC(=O)c1c(F)cccc1F)Nc1ccc(Cl)cc1`, the compound was called inactive.
Under `CCOCn1c(-c2ccc(Cl)cc2)c(C#N)c(Br)c1C(F)(F)F` stands “inactive”; under `Oc1c(Br)cc(Br)cc1Br`, “inactive”.
With `CCN(CCO)CCO` the entry was “inactive”; with `O=S1OC[C@@H]2[C@H](CO1)[C@]1(Cl)C(Cl)=C(Cl)[C@@]2(Cl)C1(Cl)Cl` (some centres undefined), “inactive”.
